Results filed as inconclusive are left out. Activity calls are given as the source filed them. The calls were made as follows: active = hit-call score of the fitted dose curve at least 0.9, where 1 is the maximum; inconclusive = response in the unintended direction; inactive = score below 0.9.

A short description of the assay: STM_H9_NormalizedViability: Cytotoxicity Assessment at 120 hours in the Stemina devTOX quickPredict H9 human embryonic stem cell (hESC)-based Assay (AID 2283784). Here is the method:
STM_H9_viability utilizes undifferentiated H9 cells to measure cell viability.STM_H9_NormalizedViability is a component calculated in the STM_H9_viability assay. It measures cell viability using background corrected relative fluorescence units (RFU) value from the CellTiterFluor Assay normalized to the value of the 0.1% DMSO neutral control treatment (by 96-well plate)Data from the assay component STM_H9_Viability was analyzed at the assay endpoint STM_H9_Viability_Norm in the positive analysis fitting direction relative to DMSO as the negative control and baseline of activity. Using a type of viability reporter, loss-of-signal activity can be used to understand viability.
H9 hESCs maintained in a pluripotent state were exposed to test compound for 72h with chemical replenishment with media replacement every 24h. Cell-conditioned media from the final 24-h treatment period was collected for analysis of the targeted biomarker, and cell viability of the corresponding cell layer was assessed. The chemical library was tested in blinded fashion. Each test plate included 1uM Methotrexate (MTX; Selleck Chemicals, Houston, Texas) as a positive reference, 5 nM MTX as a negative reference, 0.1% DMSO as the neutral (vehicle) control, and sample-level media blanks.H9 cell-conditioned media from the final 24-h treatment period was collected for analysis of the targeted biomarker and cell viability was measured from the corresponding cell layer. Cell viability was measured using the CellTiter-Fluor assay (Promega, Madison, Wisconsin) based on proteolytic cleavage of a substrate to fluorescent signal proportional to the number of living cells. The cell viability Relative Fluorescence Unit (RFU) was background corrected and normalized to mean RFU of the neutral control (0.1% DMSO). The collected H9-cell-conditioned media samples were processed for targeted biomarker analysis as described (Palmer et al., 2013). Briefly, spent media samples were deproteinized (40% acetonitrile) and processed for UPLC-HRMS. Data acquisition was performed using 4 separate UPLC-HRMS systems, consisting of an Agilent 1290 Infinity LC system (Agilent Technologies) interfaced with an Agilent high-resolution mass spectrometer (models G6520A, G6520B, G6530A, and G6224A). A Waters Acquity UPLC BEH Amide column (2.1mm x 50mm, 1.7lm particle size; Waters, Milford, Massachusetts) maintained at 40C was applied for separation of metabolites using a 6.5min solvent gradient with 0.1% formic acid in water and 0.1% formic acid in acetonitrile (1.0ml/min flow rate). Data were acquired using MassHunter Acquisition software (version B 04.00, Agilent Technologies). The extracted ion chromatogram (EIC) areas for ORN, CYSS, and their respective spike-in C13-standards were determined using the Agilent MassHunter Quantitative Analysis software, version B.05.00 or newer (Agilent Technologies), and data were normalized as described in Palmer et al. (2017).
Regarding `CC(=O)OC/C=C(C)/C=C/C=C(C)/C=C/C1=C(C)CCCC1(C)C`, the concentration at half-maximal activity (AC50) was 87.5 µM (active).
Consider `CCCCCCOC(C)=O`, for which the outcome was inactive.
For the molecule `CCOC(=O)C=Cc1ccccc1`, the result was inactive.

In general, AC50 refers to the concentration giving half of the maximal activity seen.

The values are drawn from PubChem BioAssay (EPA / NIEHS).
